Results as given in PubChem BioAssay AID488969 (Vanderbilt High Throughput Screening Facility, 2010).
The full ranking holds about 110,000 compounds; the median of “z-score” is about -0.1, and the highest 2% start at about 2. Many of the other results were omitted from the sample, so the highest values are more common in it than they were. The source made the active and inactive calls.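 How the source made its calls: active means z-score in the third read window above 3 or below -3; inactive means the rest.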

Molecular target: Metabotropic glutamate receptor 8 (Rattus norvegicus) (UniProt P70579)
Sequence (P70579 whole entry, looked up): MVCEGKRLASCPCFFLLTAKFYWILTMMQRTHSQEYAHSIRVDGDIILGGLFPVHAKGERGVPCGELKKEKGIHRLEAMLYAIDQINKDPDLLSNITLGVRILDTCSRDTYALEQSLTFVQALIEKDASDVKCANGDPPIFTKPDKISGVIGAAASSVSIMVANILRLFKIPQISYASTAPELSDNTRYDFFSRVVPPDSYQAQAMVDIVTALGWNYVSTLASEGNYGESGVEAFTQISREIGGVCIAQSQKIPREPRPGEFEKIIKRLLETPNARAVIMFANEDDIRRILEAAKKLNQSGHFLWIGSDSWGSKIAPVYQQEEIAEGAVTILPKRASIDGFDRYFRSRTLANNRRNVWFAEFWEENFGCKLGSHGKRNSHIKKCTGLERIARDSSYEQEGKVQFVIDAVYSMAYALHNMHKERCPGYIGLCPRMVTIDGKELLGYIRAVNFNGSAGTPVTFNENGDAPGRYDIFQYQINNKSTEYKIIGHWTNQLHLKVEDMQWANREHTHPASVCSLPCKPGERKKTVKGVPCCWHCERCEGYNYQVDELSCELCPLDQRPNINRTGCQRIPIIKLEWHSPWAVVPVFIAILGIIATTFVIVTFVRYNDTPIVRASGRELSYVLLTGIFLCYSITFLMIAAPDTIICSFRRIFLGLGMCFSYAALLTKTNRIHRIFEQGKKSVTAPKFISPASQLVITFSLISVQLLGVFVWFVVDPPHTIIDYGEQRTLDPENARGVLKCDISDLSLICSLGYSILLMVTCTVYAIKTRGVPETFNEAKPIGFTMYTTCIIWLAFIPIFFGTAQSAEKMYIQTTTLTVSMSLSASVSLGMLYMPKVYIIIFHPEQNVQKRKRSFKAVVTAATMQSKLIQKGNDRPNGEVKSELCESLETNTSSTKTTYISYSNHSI
Assay: mGluR8 Gi/Go-coupled signaling modulation – cell-based, rat, thallium flux, HTS, primary screen (AID 488969)
Conditions: HEK293 rat mGluR8, GIRK (G protein-gated inwardly rectifying potassium channel) thallium flux, FluoZin2; at 10 µM; stronger effect = higher value; submaximal glutamate (EC20) added with thallium

SMILES	z-score
S=C(NCCc1ccccc1)N/N=C/c1c(Cl)cccc1Cl	0.353
CC1=CC(=O)C=C(C)C1=NOS(=O)(=O)c1ccccc1	0.257
O=C(CCCOc1ccccc1)Nc1ccc2c(c1)OCCO2	0.0498
Cc1ccc(NC(=O)C(c2ccccc2)C2CCCC2)cc1 (stereo not drawn)	3.36 (active)
CC1CCCCC1NC(=O)COn1nnc2ccc(Cl)cc21 (stereo not drawn)	-0.171
O=C(C1CCC(CNS(=O)(=O)c2cccc3cccnc23)CC1)N1CCc2ccccc21 (stereo not drawn)	-0.0229
CCn1cc(/C=N/NS(=O)(=O)c2ccc(C)cc2)c(C)n1	-0.045
COc1ccc(N2CCN(C(=O)c3cn(C4CCCC4)c(=O)c4c3c3ccccc3n4C)CC2)cc1	-0.454
C=CCn1c(COc2ccc(Cl)cc2)nnc1SCC(=O)N/N=C/c1cccc(O)c1	-0.279
CN(CCNC(=O)c1cc2c(=O)n(C)c3ccccc3c2n1C)Cc1ccccc1	2.77
Cc1ccc(-n2c(=S)[nH]c3c(oc4ccccc43)c2=O)cc1	0.618
CSC1=NSC2=NC(=O)/C(=C/c3coc4ccccc4c3=O)C(=N)N12	10.4 (active)
CCCc1cc(=O)n2[nH]c(C)cc2n1	-0.851
C=CCn1c(-c2csc(-c3ccccc3)n2)n[nH]c1=S	0.103
O=C(O/N=C\c1ccc(N2CCCCC2)c([N+](=O)[O-])c1)c1c(F)cccc1F	2.03
COC(=O)CSC1=NS(=O)(=O)c2ccccc21	-2.06
COc1ccc(NC(=O)N2CC(C)OC(C)C2)cc1OC (stereo not drawn)	-0.307
CC(C)CNC(=S)NNC(=O)c1csc2c1CCC(C)C2 (stereo not drawn)	-1.59
Cc1ccccc1OCc1nnc(SCC(=O)N2CCc3ccccc32)n1C	-0.183
O=C(/C=C/c1ccc(Br)cc1)c1ccco1	-0.0794
O=C(Nc1cccc(C(F)(F)F)c1)c1cc(-c2cccs2)on1	-0.52
C/C(=N\NC(=O)c1ccc(Cl)c(Cl)c1)c1ccc(Br)s1	1.19
O=C(O)c1ccccc1C(=O)Nc1n[nH]c(=S)s1	-0.153
COc1ccc(N(CC(=O)NCCC2=CCCCC2)S(C)(=O)=O)cc1OC	0.274
Cc1ccc(OCCCSc2ncccn2)cc1C	-0.106

SMILES	z-score
COCC(=O)NC1CCN(C(=O)Nc2ccc(Br)cc2)CC1	-0.036
Cc1cccc(NC(=O)COC(=O)c2ccccc2-c2nc3ccccc3s2)c1C	-0.272
COc1ccc(NC(=S)NNC(=O)COc2ccc(Cl)cc2Cl)cc1	2.95
CCCn1c(=N)n(CC(=O)c2ccco2)c2ccccc21	-0.051
O=C(NCCc1csc(-c2cccnc2)n1)c1cccc2ccccc12	0.472
Cc1cc(NC(=O)c2ccc(N3C(=O)CCC3=O)cc2)no1	0.412
O=C(CSc1nnnn1C1CCCCC1)NCc1ccco1	-0.228
Cc1ccc(NC(=O)N2CCC(C(=O)NCc3ccc(F)cc3)CC2)cc1	2.21
CCOC(=O)c1cc(NC(=O)c2cc(C)on2)cc(C(=O)OCC)c1	-0.369
COc1ccccc1N1CCc2c(C)nc3c(OC)cccc3c21	-0.0829
CCCCCCn1c2c(c(=N)c3c1CCC3)CCC2	1.81
CC(=O)c1cccc(N(CC(=O)Nc2cccnc2)S(C)(=O)=O)c1	0.179
CC(C)n1c(O)c(N=Nc2ccc(Cl)nn2)c2ccccc21	3.42 (active)
COC(=O)c1cccc(-n2c(C)cc(C=O)c2C)c1	-0.0226
CCOC(=O)c1c(NC(=O)c2ccccc2N(C)S(=O)(=O)c2ccccc2)sc2c1CCCC2	-0.168
CCCCNC(=S)N/N=C/c1cc(C)ccc1C	1.48
CCN(CC)CCNC(=O)c1c(C)oc2cc(Br)c(OC)cc12	-0.44
CCN(CC)c1ccc2cc(C=O)c(=O)oc2c1	17.6 (active)
Cc1nn(C)c(C)c1CN(C)C(=O)c1cc2n(n1)C(C(F)(F)F)CC(c1cccs1)N2 (stereo not drawn)	0.0534
O=C1N/C(=C/c2ccc(N3CCCC3)cc2)C(=O)N1c1ccccc1	-0.886
Cc1cccc(C)c1-n1c(C)cc(/C=C2\NC(=O)NC2=O)c1C	-0.96
CN(C)CCCN1C(=O)c2oc3ccccc3c(=O)c2C1c1cccs1 (stereo not drawn)	2.78
COP(=O)(OC)c1nc(-c2cccc3ccccc23)oc1NCc1ccccc1	-0.666
N#CCCn1c(SCC(=O)NCC2CCCO2)nc2ccccc21 (stereo not drawn)	-0.368
CC(C)(C)C1CCC(OCC(O)CN2CCN(Cc3ccccc3)CC2)CC1 (stereo not drawn)	-0.106

SMILES	z-score
O=C(COc1ccccc1)NNC(=S)NC(=O)c1ccc(Cl)cc1Cl	5.19 (active)
O=C(NC(=S)Nc1ccccc1N1CCCCC1)c1ccco1	5.87 (active)
Cc1n[nH]c(C)c1S(=O)(=O)N(CC(=O)Nc1ccc2c(c1)OCCO2)c1ccc(C(C)C)cc1	-0.193
O=[N+]([O-])c1ccccc1N/N=C/c1cc2ccccc2nc1Cl	-0.459
Cc1cc(C)cc(C(=O)n2cnnc2N)c1	-0.0618
O=C(CN1CCN(Cc2ccccc2)CC1)Nc1cccc(C(F)(F)F)c1	7.94 (active)
COc1ccc(C2(CNC(C)=O)CCOCC2)cc1OC	0.1
O=C(NC(=S)Nn1cnc2c(cnn2-c2ccccc2)c1=O)c1ccc(Cl)cc1	0.0584
Cc1ccc(NC(=O)N2CCCN(Cc3ccc(F)cc3)C2)cc1C	-0.435
CCOC(=O)c1c(NC(=O)CNCCOC)sc2c1CCCC2	-1.06
CCOC(=O)CSc1nnc(CNc2cccc(Cl)c2)n1C	1.12
COc1ccc(N2CCN(C(=O)CSc3nnc4n3C(C)(C)Cc3ccccc3-4)CC2)cc1	-0.642
N#Cc1cc2c(nc1SCC(N)=O)CCCCC2	-0.0763
CCOC(=O)/C(=C/c1ccc(OC)cc1)NC(=O)c1ccco1	-0.186
CN(C)c1ccnc(Oc2ccc(C(C)(C)C)cc2)c1C#N	-0.212
Cc1cc(NS(=O)(=O)c2ccc(NC(=S)NC(=O)c3ccccc3)cc2)no1	2.22
COc1cc(CNCC(C)C)c(Br)cc1OCC(=O)NCc1ccccc1	0.232
O=C(O)Cn1ccnc1	-0.327
CCCn1c(SC(C(=O)Nc2cccc(OC)c2)c2ccccc2)nc2ccccc2c1=O (stereo not drawn)	-0.276
Cc1cc(N2CCCCC2)n2ncc(-c3ccccc3)c2n1	-0.231
COc1ccc(OC(C)C(=O)N2CCC(C)CC2)cc1 (stereo not drawn)	0.926
Cc1sc(NC(=O)CSc2nnc(-c3ccc(F)cc3)o2)c(C#N)c1C	-0.213
CCc1ccc(-n2cc(-c3ccc([N+](=O)[O-])cc3)[nH]c2=S)cc1	0.69
